Reference: the supplement of paper PMC11732987, “Enantioselective OTUD7B fragment discovery through chemoproteomics screening and high-throughput optimisation” (Communications Chemistry, 2025)

Tests used:
Assay in all cases: log2 ratio of Biotin-Ahx-Ub-VS probe labelling (fragment/DMSO); higher = less target engagement (more negative = stronger competition), active = hit call of the paper (q ≤ 0.05, log2 ratio ≤ -1)
Conditions in all cases: compound concentration: 200 uM; treatment time: 3 h
[1] = molecular target: USP34 (UniProt Q70CQ2)
Sequence of USP34 (Q70CQ2 whole entry, the tested form may be a part): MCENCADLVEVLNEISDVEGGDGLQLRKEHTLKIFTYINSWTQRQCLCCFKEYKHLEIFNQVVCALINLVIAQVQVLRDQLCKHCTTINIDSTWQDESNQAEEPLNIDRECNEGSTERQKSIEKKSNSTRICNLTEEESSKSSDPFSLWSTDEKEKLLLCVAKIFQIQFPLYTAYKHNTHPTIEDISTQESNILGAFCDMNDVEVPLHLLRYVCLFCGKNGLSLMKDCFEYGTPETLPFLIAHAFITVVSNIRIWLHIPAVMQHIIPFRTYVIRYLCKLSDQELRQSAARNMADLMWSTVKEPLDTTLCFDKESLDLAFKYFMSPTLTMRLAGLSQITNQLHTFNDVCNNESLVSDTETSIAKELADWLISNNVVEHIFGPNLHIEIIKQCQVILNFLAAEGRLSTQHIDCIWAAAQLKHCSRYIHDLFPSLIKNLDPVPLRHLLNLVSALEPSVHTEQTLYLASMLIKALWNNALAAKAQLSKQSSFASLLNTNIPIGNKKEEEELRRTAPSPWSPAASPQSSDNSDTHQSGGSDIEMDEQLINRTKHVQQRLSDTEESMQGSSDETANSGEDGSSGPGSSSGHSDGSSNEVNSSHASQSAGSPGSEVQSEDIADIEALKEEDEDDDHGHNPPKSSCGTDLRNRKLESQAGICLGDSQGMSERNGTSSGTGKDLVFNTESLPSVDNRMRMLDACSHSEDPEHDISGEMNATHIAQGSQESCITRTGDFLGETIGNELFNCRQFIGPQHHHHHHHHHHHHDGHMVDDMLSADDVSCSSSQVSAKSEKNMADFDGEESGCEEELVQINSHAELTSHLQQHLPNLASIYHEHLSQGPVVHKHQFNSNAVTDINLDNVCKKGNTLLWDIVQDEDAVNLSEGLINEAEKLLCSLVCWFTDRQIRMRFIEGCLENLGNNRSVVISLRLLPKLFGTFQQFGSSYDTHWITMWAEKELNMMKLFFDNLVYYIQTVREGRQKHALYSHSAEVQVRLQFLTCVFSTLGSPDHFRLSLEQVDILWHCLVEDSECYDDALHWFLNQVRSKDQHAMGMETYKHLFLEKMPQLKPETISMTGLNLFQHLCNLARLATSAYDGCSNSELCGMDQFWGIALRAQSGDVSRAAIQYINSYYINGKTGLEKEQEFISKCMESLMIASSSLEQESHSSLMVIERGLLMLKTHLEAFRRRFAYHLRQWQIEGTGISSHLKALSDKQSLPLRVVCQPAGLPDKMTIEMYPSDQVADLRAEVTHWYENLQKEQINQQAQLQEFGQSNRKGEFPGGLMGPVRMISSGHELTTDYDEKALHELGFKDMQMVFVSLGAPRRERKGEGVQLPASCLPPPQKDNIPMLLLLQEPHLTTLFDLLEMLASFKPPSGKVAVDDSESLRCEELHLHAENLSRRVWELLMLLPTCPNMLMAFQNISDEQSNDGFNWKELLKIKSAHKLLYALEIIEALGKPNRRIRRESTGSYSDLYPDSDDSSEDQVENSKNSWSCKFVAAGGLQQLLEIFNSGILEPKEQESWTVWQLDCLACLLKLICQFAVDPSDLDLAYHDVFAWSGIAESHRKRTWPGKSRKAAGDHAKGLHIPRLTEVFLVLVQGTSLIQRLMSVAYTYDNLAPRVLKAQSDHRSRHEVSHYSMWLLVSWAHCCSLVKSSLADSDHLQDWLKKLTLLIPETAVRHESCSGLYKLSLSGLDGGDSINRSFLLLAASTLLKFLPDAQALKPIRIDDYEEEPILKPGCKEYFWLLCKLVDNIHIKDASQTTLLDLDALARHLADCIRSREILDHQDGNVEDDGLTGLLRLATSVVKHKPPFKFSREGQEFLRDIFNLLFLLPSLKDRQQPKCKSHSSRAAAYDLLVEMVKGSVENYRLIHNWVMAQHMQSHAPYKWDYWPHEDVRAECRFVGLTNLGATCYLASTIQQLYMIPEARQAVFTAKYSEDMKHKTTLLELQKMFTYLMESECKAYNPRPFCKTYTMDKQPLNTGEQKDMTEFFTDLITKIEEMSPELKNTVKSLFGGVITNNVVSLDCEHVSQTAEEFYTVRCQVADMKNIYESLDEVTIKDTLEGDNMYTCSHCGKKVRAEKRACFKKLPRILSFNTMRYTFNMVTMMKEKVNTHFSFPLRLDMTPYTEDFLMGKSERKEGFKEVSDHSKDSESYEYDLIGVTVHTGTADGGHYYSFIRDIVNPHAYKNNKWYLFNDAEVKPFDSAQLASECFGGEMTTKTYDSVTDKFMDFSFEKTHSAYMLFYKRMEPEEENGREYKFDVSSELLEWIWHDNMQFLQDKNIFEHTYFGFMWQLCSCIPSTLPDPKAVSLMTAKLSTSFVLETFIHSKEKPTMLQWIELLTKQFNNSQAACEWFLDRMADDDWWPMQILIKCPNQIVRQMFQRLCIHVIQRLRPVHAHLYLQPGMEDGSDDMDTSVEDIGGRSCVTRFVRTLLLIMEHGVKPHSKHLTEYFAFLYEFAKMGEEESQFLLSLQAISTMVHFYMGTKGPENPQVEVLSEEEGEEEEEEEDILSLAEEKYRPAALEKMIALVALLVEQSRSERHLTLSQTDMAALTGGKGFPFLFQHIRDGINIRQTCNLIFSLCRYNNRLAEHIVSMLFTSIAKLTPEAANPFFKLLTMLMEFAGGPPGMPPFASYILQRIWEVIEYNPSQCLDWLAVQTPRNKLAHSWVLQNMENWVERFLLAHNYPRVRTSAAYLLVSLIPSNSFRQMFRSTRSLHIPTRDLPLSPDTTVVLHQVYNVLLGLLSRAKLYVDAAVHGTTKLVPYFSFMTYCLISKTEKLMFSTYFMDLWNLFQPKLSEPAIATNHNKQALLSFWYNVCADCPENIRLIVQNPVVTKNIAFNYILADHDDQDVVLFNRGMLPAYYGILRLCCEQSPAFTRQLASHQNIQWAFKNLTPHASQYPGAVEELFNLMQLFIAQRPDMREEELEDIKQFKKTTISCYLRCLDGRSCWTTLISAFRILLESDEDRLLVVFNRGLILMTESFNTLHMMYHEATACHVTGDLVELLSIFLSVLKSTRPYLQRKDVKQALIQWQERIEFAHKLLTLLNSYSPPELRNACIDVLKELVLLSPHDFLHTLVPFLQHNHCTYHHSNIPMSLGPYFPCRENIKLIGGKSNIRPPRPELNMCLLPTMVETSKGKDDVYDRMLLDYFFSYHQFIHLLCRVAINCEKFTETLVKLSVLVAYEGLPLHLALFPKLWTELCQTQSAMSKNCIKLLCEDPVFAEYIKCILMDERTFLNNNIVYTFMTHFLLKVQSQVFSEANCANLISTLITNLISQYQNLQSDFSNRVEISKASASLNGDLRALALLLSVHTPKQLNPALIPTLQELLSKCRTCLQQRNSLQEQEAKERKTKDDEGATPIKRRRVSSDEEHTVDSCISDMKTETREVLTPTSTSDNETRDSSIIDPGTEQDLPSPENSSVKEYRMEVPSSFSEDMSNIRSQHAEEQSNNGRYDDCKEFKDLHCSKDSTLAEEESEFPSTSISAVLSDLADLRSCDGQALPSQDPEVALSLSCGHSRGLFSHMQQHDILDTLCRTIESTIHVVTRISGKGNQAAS
Summary of the method: (§1)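 HEK293T lysate (495 µg per sample, in Tris/CHAPS/IGEPAL buffer with protease inhibitors) was exposed in triplicate for 3 h to fragment at 200 µM or to vehicle, then to Biotin-Ahx-Ub-VS at 0.5 µM final for 1 h. Labelled DUBs were enriched on NeutrAvidin, digested with LysC and trypsin, and analysed by diaPASEF LC-MS/MS. Spectronaut label-free quantities were normalised to the global median, and values are average log2 ratios of fragment over vehicle from an unpaired t-test. Only proteins with ≥2 unique peptides were used.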

[2] = molecular target: T1, USP36 (UniProt Q9P275)
T1 sequence (whole entry): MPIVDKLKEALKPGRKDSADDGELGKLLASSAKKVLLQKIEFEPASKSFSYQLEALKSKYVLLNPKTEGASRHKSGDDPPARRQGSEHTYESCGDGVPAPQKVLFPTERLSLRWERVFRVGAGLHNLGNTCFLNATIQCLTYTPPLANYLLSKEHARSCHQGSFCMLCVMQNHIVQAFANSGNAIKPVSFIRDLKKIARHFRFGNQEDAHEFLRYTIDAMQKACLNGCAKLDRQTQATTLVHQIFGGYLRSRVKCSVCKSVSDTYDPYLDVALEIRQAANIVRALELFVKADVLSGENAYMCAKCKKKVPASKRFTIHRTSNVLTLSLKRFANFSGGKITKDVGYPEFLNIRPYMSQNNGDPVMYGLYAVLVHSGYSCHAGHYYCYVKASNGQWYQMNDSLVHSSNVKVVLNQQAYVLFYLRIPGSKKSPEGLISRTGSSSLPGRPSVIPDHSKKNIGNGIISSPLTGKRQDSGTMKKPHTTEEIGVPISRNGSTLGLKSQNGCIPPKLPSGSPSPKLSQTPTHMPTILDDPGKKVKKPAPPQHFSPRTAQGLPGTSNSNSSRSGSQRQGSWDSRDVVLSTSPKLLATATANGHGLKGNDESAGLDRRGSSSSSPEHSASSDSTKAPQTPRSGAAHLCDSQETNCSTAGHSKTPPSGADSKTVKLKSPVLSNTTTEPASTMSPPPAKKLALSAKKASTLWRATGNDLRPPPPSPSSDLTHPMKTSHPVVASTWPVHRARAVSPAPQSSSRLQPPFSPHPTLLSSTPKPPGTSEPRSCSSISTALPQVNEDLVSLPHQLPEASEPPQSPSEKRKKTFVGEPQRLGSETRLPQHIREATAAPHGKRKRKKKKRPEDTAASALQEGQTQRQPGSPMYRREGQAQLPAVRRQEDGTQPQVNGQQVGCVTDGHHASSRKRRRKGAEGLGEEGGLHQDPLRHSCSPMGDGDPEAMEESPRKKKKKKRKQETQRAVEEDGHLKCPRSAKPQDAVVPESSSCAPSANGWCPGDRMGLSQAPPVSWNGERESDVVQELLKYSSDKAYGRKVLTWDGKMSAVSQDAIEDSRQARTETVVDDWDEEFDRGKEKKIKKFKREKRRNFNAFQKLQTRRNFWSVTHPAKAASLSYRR
Summary of the method: as §1

[3] = molecular target: T2, USP38 (UniProt Q8NB14)
T2 sequence (whole entry): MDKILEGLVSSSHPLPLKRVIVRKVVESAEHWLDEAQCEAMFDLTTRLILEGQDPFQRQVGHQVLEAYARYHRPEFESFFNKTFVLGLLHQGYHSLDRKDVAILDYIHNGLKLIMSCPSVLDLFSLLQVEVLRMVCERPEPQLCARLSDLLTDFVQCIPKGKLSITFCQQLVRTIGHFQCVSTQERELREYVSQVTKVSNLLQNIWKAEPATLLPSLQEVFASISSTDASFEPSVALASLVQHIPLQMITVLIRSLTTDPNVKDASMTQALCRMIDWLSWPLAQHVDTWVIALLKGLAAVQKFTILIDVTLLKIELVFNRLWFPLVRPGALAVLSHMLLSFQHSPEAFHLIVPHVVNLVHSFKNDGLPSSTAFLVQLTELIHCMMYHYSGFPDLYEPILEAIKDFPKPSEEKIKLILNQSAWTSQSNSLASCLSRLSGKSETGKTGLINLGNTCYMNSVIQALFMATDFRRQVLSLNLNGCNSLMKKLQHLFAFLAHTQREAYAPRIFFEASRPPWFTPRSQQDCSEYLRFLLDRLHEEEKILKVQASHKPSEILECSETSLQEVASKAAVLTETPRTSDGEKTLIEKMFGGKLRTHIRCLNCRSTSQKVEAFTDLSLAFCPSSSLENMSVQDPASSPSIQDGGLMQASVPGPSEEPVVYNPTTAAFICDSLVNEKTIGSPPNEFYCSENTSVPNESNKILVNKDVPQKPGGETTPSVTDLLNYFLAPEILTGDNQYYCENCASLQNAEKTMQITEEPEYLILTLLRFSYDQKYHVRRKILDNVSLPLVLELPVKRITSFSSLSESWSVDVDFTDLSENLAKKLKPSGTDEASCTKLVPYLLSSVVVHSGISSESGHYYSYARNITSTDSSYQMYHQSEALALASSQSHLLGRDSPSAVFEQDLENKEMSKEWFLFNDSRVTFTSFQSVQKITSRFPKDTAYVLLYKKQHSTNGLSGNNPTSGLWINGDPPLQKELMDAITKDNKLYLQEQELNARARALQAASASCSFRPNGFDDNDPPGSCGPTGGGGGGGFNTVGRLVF
Summary of the method: as §1

[4] = molecular target: T3, USP39 (UniProt Q53GS9)
T3 sequence (whole entry): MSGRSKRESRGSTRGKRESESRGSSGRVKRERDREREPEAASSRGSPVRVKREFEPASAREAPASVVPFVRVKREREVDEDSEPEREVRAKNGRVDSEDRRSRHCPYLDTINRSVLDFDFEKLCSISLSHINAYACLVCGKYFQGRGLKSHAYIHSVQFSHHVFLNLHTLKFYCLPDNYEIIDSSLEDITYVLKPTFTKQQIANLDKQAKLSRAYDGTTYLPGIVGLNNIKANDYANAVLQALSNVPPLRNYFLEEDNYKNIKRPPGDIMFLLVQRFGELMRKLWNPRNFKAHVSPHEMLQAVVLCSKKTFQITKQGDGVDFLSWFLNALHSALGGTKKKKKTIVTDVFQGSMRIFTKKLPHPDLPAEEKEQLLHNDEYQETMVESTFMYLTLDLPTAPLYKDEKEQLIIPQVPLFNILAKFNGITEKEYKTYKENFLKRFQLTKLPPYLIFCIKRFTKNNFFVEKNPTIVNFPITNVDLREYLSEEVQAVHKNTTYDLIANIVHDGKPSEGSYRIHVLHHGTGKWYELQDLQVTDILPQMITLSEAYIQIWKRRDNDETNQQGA
Summary of the method: as §1

[5] = molecular target: T4, USP4 (UniProt Q13107)
T4 sequence (whole entry): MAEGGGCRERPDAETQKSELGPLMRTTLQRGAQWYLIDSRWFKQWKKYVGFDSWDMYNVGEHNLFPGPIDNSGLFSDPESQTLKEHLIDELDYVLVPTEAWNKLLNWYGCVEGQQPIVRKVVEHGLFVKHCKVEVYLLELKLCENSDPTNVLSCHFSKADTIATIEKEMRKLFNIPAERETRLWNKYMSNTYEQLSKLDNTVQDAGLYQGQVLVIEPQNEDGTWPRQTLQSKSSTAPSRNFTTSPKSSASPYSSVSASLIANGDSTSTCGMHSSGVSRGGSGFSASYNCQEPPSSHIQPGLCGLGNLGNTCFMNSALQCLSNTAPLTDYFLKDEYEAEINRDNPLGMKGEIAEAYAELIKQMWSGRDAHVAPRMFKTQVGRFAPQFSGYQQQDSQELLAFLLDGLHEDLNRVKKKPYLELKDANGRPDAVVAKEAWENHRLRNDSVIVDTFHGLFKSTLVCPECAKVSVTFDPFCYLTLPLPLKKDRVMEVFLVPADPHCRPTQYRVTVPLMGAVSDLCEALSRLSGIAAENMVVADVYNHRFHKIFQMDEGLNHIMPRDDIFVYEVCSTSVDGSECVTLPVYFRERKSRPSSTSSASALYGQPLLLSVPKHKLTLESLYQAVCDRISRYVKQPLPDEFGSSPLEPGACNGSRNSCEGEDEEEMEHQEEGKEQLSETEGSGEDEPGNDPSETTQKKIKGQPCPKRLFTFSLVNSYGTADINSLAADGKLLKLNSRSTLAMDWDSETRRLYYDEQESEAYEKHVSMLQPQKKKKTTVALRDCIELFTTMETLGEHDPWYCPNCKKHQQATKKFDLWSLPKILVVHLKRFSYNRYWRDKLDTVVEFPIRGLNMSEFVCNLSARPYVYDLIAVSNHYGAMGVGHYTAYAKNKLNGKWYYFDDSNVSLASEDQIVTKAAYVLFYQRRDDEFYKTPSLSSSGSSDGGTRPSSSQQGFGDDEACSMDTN
Summary of the method: as §1

Measured: log2 ratio of Biotin-Ahx-Ub-VS probe labelling

Cc1ccc(C(=O)NCCNC(=O)CCl)cc1
inactive: [1] -0.0636 | [2] 0.0541 | [3] -0.00607 | [4] -0.0936 | [5] -0.258
